From PubChem
TDP43 rescue: qHTS of TDP-43 Inhibitors. TDP-43 expressing yeast growth rescue, BacTiter-Glo, 24 h. Potency, µM (highest dose often 46.1 µM), inactives show top-dose growth rescue (activation), hits mostly activators. 410,000 compounds, 1.8% hits. AID 652104, 2013; further: % of control where 0% means no effect; nearly all actives have a fitted effect of over 50% in size
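Cell-based yeast growth screen: TDP-43 expression induced in galactose, inoculum OD600=0.02 after raffinose pregrowth to mid-log. Read-out BacTiter-Glo luminescence at 24 hr, 30 deg C; inhibition of toxicity seen as signal increase.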
FUS suppressor: qHTS for Suppressors of FUS Proteinopathy: Primary screen using FUS-linked yeast assay | 390,000 compounds, 0.24% hits | Potency, µM (doses to about 76.6 µM), actives largely listed as activators | S. cerevisiae FUS-expressing, growth rescue, OD600, 24 h | AID 1347120, 2019;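 further: plate controls were DMSO vehicle for no effect and reference control for full effect; nearly all actives have a fitted effect of over 55% in size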
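Quantitative HTS measuring growth restoration of FUS-toxic yeast. Galactose-induced cells (OD 0.005) were exposed 24hr at 30C to compounds at several concentrations, then absorbance at 600 nm was recorded.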
aSyn rescue: qHTS of alpha-syn Inhibitors; Yeast expressing alpha-synuclein, growth rescue, BacTiter-Glo, 24 h; Potency, µM (titrated, usually from 46.1 µM), inactives show at the top dose growth rescue (activation), hits mostly activators; 370,000 compounds, 0.14% hits; AID 652106, 2013; further: % of control where 0% means no effect; nearly all actives have a fitted effect of over 65% in size
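Rescue of yeast growth: cells expressing toxic alpha-synuclein, induced in galactose at OD600 0.02, incubated with compound 24 h at 30 C. ATP luminescence quantified growth; inhibitors of toxicity appear as activators.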
Abeta rescue: qHTS for compounds that reverse cellular toxicity of Amyloid beta (A-beta) peptide in yeast: Primary Screen; Potency, µM (series often up to 46.1 µM), usual class: activators; 410,000 compounds, 0.063% hits; yeast expressing A-beta42, growth rescue, OD600, 48 h; response scale: 0% DMSO, 100% iron-clioquinol control; further: nearly all actives have a fitted effect of over 55% in size
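Growth rescue measured by 600 nm absorbance after 48 h yeast culture at 30 C with compound. Values normalized between DMSO and an equimolar ferric chloride plus clioquinol control.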
Active calls of the source: *; i = inactive; ? = inconclusive; / = no result given. Rows were chosen to be rich in hits. Some 2.1% of all compounds tested hit in one or more screens of this group. The call rests on the fitted dose curve; in most records, active means well fitted curve in the direction sought with a large enough effect; inconclusive means small, poorly fitted or top-dose-only effect, or another doubt; inactive means no such curve, though single readings can be large; an effect the other way counts as inactive or inconclusive. Potency means the concentration at half of the fitted maximal effect.

SMILES	TDP43 rescue	FUS suppressor	aSyn rescue	Abeta rescue
Cc1cc(C)n(-c2ncccc2[N+](=O)[O-])n1	7.1%	i	6.2%	i
Cc1ccc(Cl)cc1-n1ncc2c(NCCC3=CCCCC3)ncnc21	35.5µM*	?	/	i
O=C(/C=C/c1ccc(F)cc1)NC(=S)NNC(=O)c1cnccn1	?	i	0.6%	i
COC(=O)[C@@H]1C[C@@]2(c3ccccc3)c3ccccc3N(S(=O)(=O)c3ccccc3)[C@H]2N1C(=O)CNC1CCCCC1	/	i	/	/
Cc1ccc(C(=O)NCc2ccc3c(c2)OCO3)cc1C	?	i	-1.2%	i
CCCCCCOc1ccc(CC(=O)O)cc1	/	/	-10.5%	/
O=C(NCc1ccccc1F)C1C2C=CC3(CN(Cc4ccccc4)C(=O)C13)O2 (stereo unspecified)	/	i	/	/
O=c1ccsn1Cc1ccccc1	10µM*	/	0.4%	i
N#CC1=C(N)N(c2ccccc2Sc2ccccc2)C(=O)C1	-1.1%	28.2µM*	1.0%	i
O=c1c2cn[nH]c2nc(SCc2cccc(Br)c2)n1-c1ccc(Cl)cc1	6.2%	35.5µM*	/	i
CC1CCCN(c2ncnc3c2cnn3-c2ccc(Cl)cc2)C1 (stereo unspecified)	14.1µM*	i	-1.0%	i
O=C(C1CCCCC1)N1CCN=C1SCc1cccc([N+](=O)[O-])c1	17.8µM*	i	-13.8%	i
O=C(Nc1nc(-c2ccc3c(c2)OCCO3)cs1)C1CCCC1	11.2µM*	i	-20.1%	i
COc1ccc(CC(=O)NCCc2sc(-c3cccc(F)c3)nc2C)cc1	11.2µM*	i	/	i
Cc1ccccc1NC(=O)CSc1nnc(-c2ccco2)c(-c2ccco2)n1	6.8%	i	-1.4%	i
CCn1c(=S)[nH]c2cc(Cl)ccc21	-9.8%	i	5.2%	12.6µM*
CN(C)CCN(C(=O)c1ccc2c(c1)OCCO2)c1nc2c(Cl)cccc2s1	-14.1%	i	6.0%	i
O=C(NCC(F)(F)F)c1cc2c(c(-c3cccc(-c4ccccc4F)c3)n1)[C@H](CCO)N(C(=O)CC1CC1)C2	21.3%	?	11.4%	i
OC(c1ccco1)c1nc(-c2ccc(F)c(Cl)c2)cs1 (stereo unspecified)	12.6µM*	i	1.1%	i
COc1ccc(-c2nc3cc(C)c(Br)c(C)n3c2CC2CCCCC2)cc1OC	22.4µM*	i	2.0%	i
CCOC(=O)c1[nH]c2ccc(C(=O)OC)cc2c1C(=O)OCC	20.8%	i	7.9%	i
COc1ccc2c(c1)NC(=O)CC(c1ccccc1)=N2	14.1µM*	i	-8.4%	i
Nc1ncnc2oc(-c3ccco3)c(-c3ccco3)c12	-17.1%	i	12.6µM*	i
O=c1[nH]cc(C#Cc2ccccc2)c2ncncc12	/	/	-1.4%	/
Cc1cc(C)cc(N2C(=O)CC(Sc3ccccc3C(=O)O)C2=O)c1 (stereo unspecified)	22.4µM*	i	-75.4%	i
SMILES	TDP43 rescue	FUS suppressor	aSyn rescue	Abeta rescue
COc1ccccc1OCC(=O)OC/C(O)=C(\C#N)c1nc2ccccc2[nH]1	14.8%	i	-0.5%	i
Cc1cc(C)nc(Nc2cccc(C(F)(F)F)c2)n1	?	i	-13.0%	i
O=C(N/N=C\c1ccc([N+](=O)[O-])o1)C1COc2ccccc2O1 (stereo unspecified)	?	i	5.8%	i
Cn1nc(C(C)(C)C)cc1NC(=O)C1(C)CCN1C(=O)C1(c2ccccc2)CC1 (stereo unspecified)	?	i	8.9%	i
CSc1nc2ccccc2n1Cc1cccc([N+](=O)[O-])c1	1.1%	i	5.8%	i
O=C(c1cccs1)N1CCN(c2ccc([N+](=O)[O-])cc2F)CC1	21.3%	i	2.2%	i
COc1ccc(C2C(C#N)=C(N)Oc3cc4c(cc32)OCO4)cc1 (stereo unspecified)	-14.4%	i	-7.6%	i
O=C(Nc1nc(-c2ccccn2)cs1)C1COc2ccccc2O1 (stereo unspecified)	?	i	?	i
CCOC(=O)[C@]12CCCC=C1N(CCC1=CCCCC1)C(=O)[C@H](CC(=O)NCCC(C)C)C2	25.1µM*	i	-17.6%	i
CCOC(=O)C1=C(C)N=c2s/c(=C\c3ccc(OCC(=O)O)c(OC)c3)c(=O)n2C1c1ccc(OC)cc1 (stereo unspecified)	7.9%	35.5µM*	0.7%	i
